Drawing on PubChem BioAssay AID2284359 (EPA ToxCast), this text covers outcome for eleven compounds.

The structures appear in SMILES notation. Results filed as inconclusive are left out. The source made the active and inactive calls. Rule for the calls: active = hit-call score of the fitted dose curve at least 0.9, where 1 is the maximum; inconclusive = response in the unintended direction; inactive = score below 0.9.

This assay in a line: ATG_M_06_EcoTox2: Attagene TRANS-FACTORIAL EcoTox-2 HepG2 Assay for M06 Transcription Factor (Internal Marker). How it is done: ATG_EcoTox2 is a cell-based, multiplexed assay created by modifying the existing Attagene TRANS-FACTORIAL system to include a panel of nuclear receptors from some or all the following species: human (Homo sapiens), african clawed frog (Xenopus laevis), rainbow trout (Oncorhynchus mykiss), japanese medaka (Oryzias latipes), and zebrafish (Danio rerio). The ECOTOX2-FACTORIAL format uses HepG2, a human liver cell line, with measurements taken at 24 hours after chemical dosing in a 24-well plate. ATG_M_06_EcoTox2 is one of 29 assay components calculated in the ATG_EcoTox2 assay. It is designed to make measurements of mRNA induction, a form of inducible reporter, as detected with fluorescence intensity signals by Reverse transcription polymerase chain reaction (RT-PCR) and Capillary electrophoresis technology.The assay endpoint ATG_M_06_EcoTox2 was analyzed in the positive analysis fitting direction relative to DMSO as the negative control and baseline of activity. Using a type of inducible reporter, measures of mRNA for gain-of-signal activity can be used to understand the background control at the transcription factor-level as they relate to the gene. Furthermore, this assay endpoint can be referred to as a secondary readout, because this assay has produced multiple assay endpoints where this one serves a background control function. To generalize the intended target to other relatable targets, this assay endpoint is annotated to the background measurement intended target family, where the subfamily is internal marker.
Human liver HepG2 cells are transiently transfected with multiple reporter transcription units (MRTUs) in 6-well plates using FuGene 6 reagent (Roche; 3 ml FuGene/1 mg DNA). The MRTU constructs are regulated by a cis-regulating element (promoter). Each RTU expresses a GAL4-UAS that regulates the transcription of a nearby target reporter gene sequence. A major difference between the CIS and TRANS system is that in CIS activities of endogenous TFs are measured, whereas the TRANS assay evaluates changes in activities of exogenous, chimeric NR-Gal4 proteins. […] At the end of 24 hour incubation, total RNA was isolated using TriZol reagent (Invitrogen). The isolated RNA is then reverse-transcribed using oligo(dT) primer and Mo-MLV reverse transcriptase (Invitrogen) with DNAse I (Ambion) treatment for 30 min. The one-tenth of the produced cDNA was amplified by PCR using Taq DNA polymerase (Invitrogen) and two reporter sequence-specific primers. The PCR products were fluorescently labeled by primer extension with 6-arboxyfluorescein (6-FAM) 5'-labeled reporter sequence-specific primer (2 min at 95 C, 20 s at 68 C and 10 min at 72 C) and these products were digested with 5U of HpaI (New England Biolabs) for 2h at 37 C. The fragments were purified using Qiaquick PCR columns (Qiagen), analyzed on an ABI 3130xL genetic analyzer (Applied Biosystems) with peak positions identified by using a set of X-rhodamine (ROX)-labeled MapMarker1000 molecular weight standards (BioVentures). The raw capillary electrophoresis data was processed using Attagraph software (Attagene).
Take `CC(C)(Oc1ccc(CCNC(=O)c2ccc(Cl)cc2)cc1)C(=O)O`: the call was inactive.

Take `CC(C)(Oc1ccc(Cl)cc1)C(=O)O`: the result was inactive.

Take `C[C@]12C=CC(=O)C=C1CC[C@@H]1[C@@H]2C(=O)C[C@@]2(C)[C@H]1CC[C@]2(O)C(=O)CO`: the result was inactive.

`CC(C)(Oc1ccc(C2CC2(Cl)Cl)cc1)C(=O)O` (stereo unspecified): the outcome was inactive.

For the compound `C=C(c1ccc(C(=O)O)cc1)c1cc2c(cc1C)C(C)(C)CCC2(C)C`, the compound was classed as inactive.

Take `CN(CCOc1ccc(CC2SC(=O)NC2=O)cc1)c1ccccn1` (stereo unspecified): the outcome was inactive.

On to `Cc1cccc(Nc2cc(Cl)nc(SCC(=O)O)n2)c1C`, for which the outcome was inactive.

On to `CC(C)OC(=O)C(C)(C)Oc1ccc(C(=O)c2ccc(Cl)cc2)cc1`, for which the compound was classed as inactive.

In the case of `Cc1nc(-c2ccc(C(F)(F)F)cc2)sc1C(=O)NCc1ccc(OC(C)(C)C(=O)O)cc1`, the outcome was inactive.

For the compound `CC(c1cc2ccccc2s1)N(O)C(N)=O` (stereo unspecified), the call was inactive.

Take `Cc1c(C)c2c(c(C)c1O)CCC(C)(COc1ccc(CC3SC(=O)NC3=O)cc1)O2` (stereo unspecified): the compound was called inactive.
